Results: PubChem BioAssay (NCI)
“And” between values parts separate entries of the source, which are not always exact repeats. Equal entries are not always repeated. This is part of a sample that, as a whole, favours compounds with a hit. Of some 83,000 tested, about 20% had one in any assay.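 Compound tested at a single concentration for 48 hours in 96-well plates; a percent growth value below 10 was scored as active.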 The source made the active and inactive calls.

How the values were obtained:
Assay in all cases: NCI-60 one-dose screen, 48 h (100 = growth as untreated, 0 = no growth, -100 = all killed)
Conditions in all cases: 10 µM unless noted
SR leukemia = system: SR leukemia
RPMI-8226 leukemia = system: RPMI-8226 leukemia
OVCAR-8 ovarian = system: OVCAR-8 ovarian
OVCAR-5 ovarian = system: OVCAR-5 ovarian
OVCAR-4 ovarian = system: OVCAR-4 ovarian
SK-OV-3 ovarian = system: SK-OV-3 ovarian
IGROV1 ovarian = system: IGROV1 ovarian
OVCAR-3 ovarian = system: OVCAR-3 ovarian
HS 578T breast = system: HS 578T breast
NCI/ADR-RES ovarian = system: NCI/ADR-RES ovarian

| Compound | growth (SR leukemia) | growth (RPMI-8226 leukemia) | growth (OVCAR-8 ovarian) | growth (OVCAR-5 ovarian) | growth (OVCAR-4 ovarian) | growth (SK-OV-3 ovarian) | growth (IGROV1 ovarian) | growth (OVCAR-3 ovarian) | growth (HS 578T breast) | growth (NCI/ADR-RES ovarian) |
| --- | --- | --- | --- | --- | --- | --- | --- | --- | --- | --- |
| O=C(CN1CCOCC1)N1CCOCC1 | 94.5% (inactive) and 97.8% (inactive) | 96.3% (inactive) and 106% (inactive) | 109% (inactive) and 104% (inactive) | 115% (inactive) and 91.5% (inactive) | 113% (inactive) and 114% (inactive) | 110% (inactive) and 96.3% (inactive) | 117% (inactive) and 115% (inactive) | 115% (inactive) and 128% (inactive) | 111% (inactive) and 106% (inactive) | 107% (inactive) and 114% (inactive) |
| CCOC(=O)C(CNc1ccccc1)C(=O)OCC | 97% (inactive) | 95.1% (inactive) | 98.2% (inactive) | 102% (inactive) | 107% (inactive) | 98.9% (inactive) | 101% (inactive) | 105% (inactive) | 109% (inactive) | 103% (inactive) |
| OC(COc1cccc2ccccc12)CN1CCN(c2ccc(Cl)cc2)CC1 (stereo not given) | 113% (inactive) and 75.2% (inactive) | 68.2% (inactive) | 79.8% (inactive) and 87.1% (inactive) | 84.1% (inactive) and 87.3% (inactive) | 35.2% (inactive) and 92.1% (inactive) | 88.8% (inactive) and 100% (inactive) | 103% (inactive) and 84.8% (inactive) | 83.2% (inactive) and 116% (inactive) | 68% (inactive) and 116% (inactive) | 88.6% (inactive) and 83.4% (inactive) |
| CCOC(=O)c1c(C)oc(C)c(C(=O)OCC)c1=O | 118% (inactive) and 85% (inactive) | 85.9% (inactive) and 94.5% (inactive) | 104% (inactive) and 102% (inactive) | 114% (inactive) | 105% (inactive) and 94.6% (inactive) | 97.8% (inactive) and 95.3% (inactive) | – | 105% (inactive) and 127% (inactive) | 109% (inactive) | 108% (inactive) |
| CN(C)c1ccc2nc3ccc(N)cc3[n+](-c3ccccc3)c2c1 | 18.6% (inactive) and 11% (inactive) | 8.36% (active) and 13.7% (inactive) | 19.4% (inactive) and -16.6% (active) | 87.1% (inactive) and -46.4% (active) | 29.2% (inactive) and 1.54% (active) | 74.1% (inactive) and 30.9% (inactive) | 12.8% (inactive) and 13.7% (inactive) | 23.5% (inactive) and -18.1% (active) | – | 92% (inactive) and 26% (inactive) |
| Cc1nn(-c2ccc(Cl)cc2)c2ncnc(N/N=C/c3ccccc3O)c12 | 4.8% (active) and 5.64% (active) | 37.1% (inactive) and 11.7% (inactive) | 14.1% (inactive) and 14% (inactive) | 47.5% (inactive) and 52.7% (inactive) | 19.5% (inactive) and 21.9% (inactive) | 4.44% (active) and 10.8% (inactive) | 23.9% (inactive) and 4.47% (active) | 34.9% (inactive) and 26.7% (inactive) | – | 19.1% (inactive) and 10.5% (inactive) |
| S=C1SCN(Cc2ccccc2)CN1Cc1ccccc1 | 52.9% (inactive) | 17% (inactive) | 93.3% (inactive) | 93.2% (inactive) | 86.4% (inactive) | 103% (inactive) | – | 32.4% (inactive) | 90.4% (inactive) | 73.6% (inactive) |
| O=C(O)CN(CCN(CC(=O)O)CC(=O)O)CCN(CC(=O)O)CC(=O)O | -21% (active) and 105% (inactive) and 101% (inactive) | 14.4% (inactive) and 102% (inactive) and 101% (inactive) | -15.6% (active) and 97.9% (inactive) and 99.4% (inactive) | 89.8% (inactive) and 109% (inactive) | 20.2% (inactive) and 105% (inactive) and 100% (inactive) | 0.709% (active) and 105% (inactive) and 108% (inactive) | 15% (inactive) | -17.3% (active) and 110% (inactive) and 108% (inactive) | – | -37.7% (active) and 110% (inactive) and 113% (inactive) |
| CCOC(=O)c1sc(N)nc1-c1ccccc1 | 90.2% (inactive) | 99.1% (inactive) | 108% (inactive) | 90.9% (inactive) | 106% (inactive) | 93.7% (inactive) | 101% (inactive) | 108% (inactive) | 106% (inactive) | 104% (inactive) |
| CC1CCCC(=O)O1 (stereo not given) | 104% (inactive) | 96.7% (inactive) and 94.7% (inactive) | 110% (inactive) and 95.2% (inactive) | 101% (inactive) | 96% (inactive) and 104% (inactive) | 98% (inactive) and 110% (inactive) | 96% (inactive) and 99.9% (inactive) | 103% (inactive) and 115% (inactive) | – | 103% (inactive) and 99.8% (inactive) |
| COc1ccc2c(=O)cc(-c3ccccc3)[nH]c2c1 | 4.49% (active) | 21.8% (inactive) and 2.02% (active) | 17.5% (inactive) and 8.21% (active) | 49.4% (inactive) and 46.3% (inactive) | 53.1% (inactive) and 36.7% (inactive) | 5.46% (active) and 23.9% (inactive) | 33.2% (inactive) | -47.7% (active) and -45.4% (active) | – | -12.9% (active) |
| CC(CN=Cc1ccccc1O)N=Cc1ccccc1O (stereo not given) | 100% (inactive) | -6.87% (active) and 94% (inactive) | 106% (inactive) and 108% (inactive) | 104% (inactive) and 95.5% (inactive) | 109% (inactive) and 103% (inactive) | 104% (inactive) and 86.4% (inactive) | -14.8% (active) and 112% (inactive) | 97.4% (inactive) and 112% (inactive) | – | 105% (inactive) and 101% (inactive) |
| CC(C)Cc1ccc(C(C)C(=O)NCc2ccc(Cn3c(=O)sn(CCCCl)c3=O)cc2)cc1 (stereo not given) | 108% (inactive) and 3.82% (active) | 99.8% (inactive) and -30.9% (active) | 94.5% (inactive) and -3.85% (active) | 105% (inactive) and -52.9% (active) | 79.8% (inactive) and -94.2% (active) | 107% (inactive) and 69.5% (inactive) | 99.3% (inactive) and -79.1% (active) | 98.2% (inactive) and -83.4% (active) | – | 99.4% (inactive) and -32.1% (active) |
| Cc1cc(-c2ccc(NS(=O)(=O)c3ccccc3)c(C)c2)ccc1NS(=O)(=O)c1ccccc1 | 49.2% (inactive) and 59.7% (inactive) | 53.7% (inactive) and 66.1% (inactive) | 85.4% (inactive) and 95.8% (inactive) | 126% (inactive) and 111% (inactive) | 66.2% (inactive) and 99% (inactive) | 102% (inactive) and 126% (inactive) | 69.3% (inactive) and 117% (inactive) | 90.1% (inactive) and 107% (inactive) | – | 86.1% (inactive) and 87.3% (inactive) |
